# The campaign covered roughly 260,000 compounds. About 1,300 (0.5%) were called active.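 How the source made its calls: active means percent inhibition above 40 after rounding to a whole number; inactive means the rest.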 The entries come from a sample that favours actives as a whole.
# Molecular target: Prostaglandin E2 receptor EP2 subtype (Homo sapiens) (UniProt P43116)
# Experiment: human EP2 receptor antagonists, primary screen, TR-FRET cAMP, C6 glioma cells (AID 1422);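 further: rat C6 glioma host cells with rolipram phosphodiesterase inhibitor present; the protocol text gives 20 µM as final concentration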
# Details: C6 glioma cells expressing human EP2, cAMP TR-FRET, at 25 µM, active compounds read high; cells stimulated with saturating PGE2 unless noted
# Chain of Prostaglandin E2 receptor EP2 subtype (Homo sapiens) (P43116 whole entry, looked up): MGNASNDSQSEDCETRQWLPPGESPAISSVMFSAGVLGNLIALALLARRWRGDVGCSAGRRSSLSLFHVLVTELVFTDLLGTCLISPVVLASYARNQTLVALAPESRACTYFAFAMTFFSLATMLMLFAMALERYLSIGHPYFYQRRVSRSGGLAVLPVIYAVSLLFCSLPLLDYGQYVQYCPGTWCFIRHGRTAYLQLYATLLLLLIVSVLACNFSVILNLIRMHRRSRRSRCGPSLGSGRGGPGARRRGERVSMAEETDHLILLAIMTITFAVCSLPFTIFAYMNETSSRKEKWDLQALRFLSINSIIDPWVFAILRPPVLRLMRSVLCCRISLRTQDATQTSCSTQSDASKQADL
row,Structure (SMILES),inhibition
1,Cc1nc(-c2ccc(F)cc2)c(CC(=O)N(CCN(C)C)C2CCCCC2)s1,2.82% (inactive)
2,C=C1C2CC[C@@]3(C)[C@H](c4ccoc4)OC(=O)C[C@]13O[C@H]1CC(=O)C(C)(C)[C@H](C(OC(C)=O)C(=O)OC)[C@@]21C (stereo not given in full),14.4% (inactive)
3,COc1cc(CN2C3CCC2CC(O)(c2ccccc2F)C3)ccc1OC(C)C (stereo not given),6.07% (inactive)
4,O=C1C[C@@H]2OCC=C3CN4CC[C@]56c7ccccc7N1[C@H]5[C@H]2[C@H]3C[C@H]46 (tested in a mixture with another compound),43.4% (active)
5,CCn1cc(C(=O)c2ccco2)c2ccccc21,1.27% (inactive)
6,CC(=O)O[C@H]1CC[C@@]2(C)[C@@H](CC[C@H]3[C@H]2CC(=O)[C@]2(C)[C@@H]3C[C@@H](N3CC3)[C@H]2C(C)=O)C1,44% (active)
7,Cc1ccc(C(C)N2CCNCC2)c(C)c1 (stereo not given),5.45% (inactive)
8,CC(=O)O[C@H]1CC[C@@]2(C)C(=CCC3C2CC[C@]2(C)C(=O)CCC32)C1 (stereo not given in full),13.5% [setting not given] (inactive)
9,CC[C@@](O)(C(=O)O)c1cc2n(c(=O)c1CO)Cc1cc3ccccc3nc1-2,47.7% (active)
10,COc1cc([C@@H]2c3cc4c(cc3[C@H](OC(C)=O)[C@H]3COC(=O)[C@H]23)OCO4)cc(OC)c1OC,14.4% (inactive)
11,COc1ccc(C2=NCC(=O)N(Cc3cccnc3)c3sc4c(c32)CCCC4)cc1,7.58% (inactive)
12,c1ccc2[nH]c(C3CCNCC3)nc2c1,6.74% (inactive)
13,COc1ccccc1CN(CCN(C)C)C(=O)Cc1nn(C)c(=O)c2ccccc12,8.64% (inactive)
14,Fc1ccc2c(c1)nnn2C1CCN(Cc2nnnn2C2CCCC2)CC1,8.46% (inactive)
15,C=CCc1cc(CN2C3CCC2CC(O)(c2nccn2C)C3)cc(OC)c1O (stereo not given),10.4% (inactive)

# Source: PubChem BioAssay AID1422 (Emory University Molecular Libraries Screening Center, 2008)
